Active and inactive are the calls of the source. How the source made its calls: active means hit-call score of the fitted dose curve at least 0.9, where 1 is the maximum; inactive means score below 0.9.
How the values were obtained:
Settings in all cases: mRNA level, 48 h; actives raise or lower the signal
[1] = read-out: ABC Transporter (ABCB11), ABCB11 (gene 8647); assay: LTEA_HepaRG_ABCB11: Life Technologies and Expression Analysis (LTEA) Assay for ABC Transporter (ABCB11) using HepaRG (AID 2283463)
Summary of the method: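 HepaRG, 48 h exposure, 8-pt half-log CRC top 100 uM, 0.5% DMSO vehicle, duplicates. Readout: TaqMan qRT-PCR of ABCB11 mRNA, housekeeping-normalized (ACTB/GAPDH/POLR2A). Bidirectional fit vs DMSO baseline.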

[2] = read-out: ABC Transporter (ABCC2), ABCC2 (gene 1244); assay: LTEA_HepaRG_ABCC2: Life Technologies and Expression Analysis (LTEA) Assay for ABC Transporter (ABCC2) using HepaRG (AID 2283464)
Summary of the method: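 qRT-PCR (TaqMan, Fluidigm array) read-out of ABCC2 mRNA, normalized to three housekeeping genes. Differentiated HepaRG cells were treated 48 h in serum-free induction medium with 8-point half-log series from 100 uM in 0.5% DMSO; curves fitted bidirectionally relative to DMSO.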

[3] = read-out: Broad substrate specificity ATP-binding cassette transporter ABCG2 (Homo sapiens) (UniProt Q9UNQ0); assay: LTEA_HepaRG_ABCG2: Life Technologies and Expression Analysis (LTEA) Assay for ABC Transporter (ABCG2) using HepaRG (AID 2283465)
Summary of the method: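 HepaRG, 48 h exposure, 8-pt half-log series from 100 uM, 0.5% DMSO vehicle, duplicates. Readout: ABCG2 transcript by qRT-PCR (Fluidigm array), housekeeping-normalized; bidirectional curve fit relative to DMSO baseline.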

[4] = read-out: ATP-citrate lyase (ACLY), ACLY (gene 47); assay: LTEA_HepaRG_ACLY: Life Technologies and Expression Analysis (LTEA) Assay for ATP-citrate lyase (ACLY) using HepaRG (AID 2283466)
Summary of the method: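 qRT-PCR readout of ACLY transcript after 48 h chemical treatment of HepaRG cells; expression normalized to three housekeeping genes. Eight-point half-log series, highest 100 uM, 0.5% DMSO vehicle. Gain or loss fitted against DMSO baseline.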

[5] = read-out: Peroxisomal acyl-coenzyme A oxidase 1 (ACOX1) gene, ACOX1 (gene 51); assay: LTEA_HepaRG_ACOX1: Life Technologies and Expression Analysis (LTEA) Assay for Peroxisomal acyl-coenzyme A oxidase 1 (ACOX1) gene using HepaRG (AID 2283467)
Summary of the method: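 HepaRG, 48 h chemical exposure, 8-pt half-log series from 100 uM top, 0.5% DMSO vehicle, duplicates. Readout: ACOX1 mRNA by Fluidigm qRT-PCR, housekeeping-normalized; bidirectional fit vs DMSO baseline.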

[6] = read-out: Alkaline Phosphatase, Placental (ALPP) gene, ALPP (gene 250); assay: LTEA_HepaRG_ALPP: Life Technologies and Expression Analysis (LTEA) Assay for Alkaline Phosphatase, Placental (ALPP) gene using HepaRG (AID 2283468);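 on AC50: differentiated human HepaRG liver cells in serum-free induction medium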
Summary of the method: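 qRT-PCR readout of ALPP mRNA (Fluidigm TaqMan), normalized to ACTB/GAPDH/POLR2A, after 48 h chemical exposure of HepaRG cells; 8-point half-log series, top 100 uM, 0.5% DMSO vehicle. Bidirectional curve fit versus DMSO baseline.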

[7] = read-out: Bcl-2 (BAD) gene, BAD (gene 572); assay: LTEA_HepaRG_BAD: Life Technologies and Expression Analysis (LTEA) Assay for Bcl-2 (BAD) gene using HepaRG (AID 2283469)
Summary of the method: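 HepaRG, 48 h exposure, 8-pt half-log curve from 100 uM in 0.5% DMSO, duplicates. Readout: TaqMan qRT-PCR for BAD mRNA, housekeeping-normalised (ACTB/GAPDH/POLR2A); gain or loss fitted against DMSO baseline.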

[8] = read-out: Bcl-2 (BAX) gene, BAX (gene 581); assay: LTEA_HepaRG_BAX: Life Technologies and Expression Analysis (LTEA) Assay for Bcl-2 (BAX) gene using HepaRG (AID 2283470)
Summary of the method: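 Gene expression measured by Fluidigm qRT-PCR with three housekeeping genes for normalisation. HepaRG cells, plated 48 h beforehand, treated 48 h at up to 100 uM (8-point, half-log) in 0.5% DMSO. Bidirectional fitting versus DMSO.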

[9] = read-out: adenosine kinase (ADK) gene, ADK (gene 132); assay: LTEA_HepaRG_ADK: Life Technologies and Expression Analysis (LTEA) Assay for adenosine kinase (ADK) gene using HepaRG (AID 2283471)
Summary of the method: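 ADK expression quantified by qRT-PCR, normalised to three housekeeping genes, after 48 h exposure of HepaRG cells to eight concentrations (top 100 uM, half-log steps, duplicate, 0.5% DMSO). Up- or down-regulation fitted relative to vehicle.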

[10] = read-out: Alpha-fetoprotein (AFP) gene, AFP (gene 174); assay: LTEA_HepaRG_AFP: Life Technologies and Expression Analysis (LTEA) Assay for Alpha-fetoprotein (AFP) gene using HepaRG (AID 2283472)
Summary of the method: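 AFP transcript measured by TaqMan qRT-PCR with three housekeeping genes for normalization, after 48 h chemical treatment of HepaRG cells (top 100 uM, half-log steps, 0.5% DMSO). Gain or loss fitted against vehicle.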

[11] = read-out: BCL2L11 (gene 10018); assay: LTEA_HepaRG_BCL2L11: Life Technologies and Expression Analysis (LTEA) Assay for Bcl-2 (BCL2L11) gene using HepaRG (AID 2283473)
Summary of the method: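 HepaRG, 48 h exposure, 8-pt half-log series from 100 uM in 0.5% DMSO, duplicates; qRT-PCR (Fluidigm TaqMan) for BCL2L11, housekeeping-normalized; bidirectional curve fit relative to DMSO baseline.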

[12] = read-out: Apolipoprotein A-V (APOA5) gene, APOA5 (gene 116519); assay: LTEA_HepaRG_APOA5: Life Technologies and Expression Analysis (LTEA) Assay for Apolipoprotein A-V (APOA5) gene using HepaRG (AID 2283474)
Summary of the method: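 HepaRG, 48 h chemical exposure in serum-free induction medium, 8-pt half-log series (top 100 uM), 0.5% DMSO vehicle, duplicates. Readout: APOA5 mRNA by qRT-PCR, housekeeping-normalized; bidirectional fit vs DMSO baseline.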

[13] = read-out: Apoptosis regulator Bcl-2 (Homo sapiens) (UniProt P10415); assay: LTEA_HepaRG_BCL2: Life Technologies and Expression Analysis (LTEA) Assay for Bcl-2 gene using HepaRG (AID 2283475)
Summary of the method: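 qRT-PCR of BCL2 transcript, normalized to three housekeeping genes (ACTB, GAPDH, POLR2A), after 48 h chemical exposure of HepaRG cells; concentrations top 100 uM with half-log dilutions, 0.5% DMSO vehicle, duplicates; changes up or down fitted relative to vehicle.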

[14] = read-out: Bcl-2 (BID) gene, BID (gene 637); assay: LTEA_HepaRG_BID: Life Technologies and Expression Analysis (LTEA) Assay for Bcl-2 (BID) gene using HepaRG (AID 2283476)
Summary of the method: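 Duplicate 48 h treatments of HepaRG cells in serum-free induction medium spanned 100 uM downward in half-log steps, 0.5% DMSO. Transcript change quantified by qRT-PCR against three housekeeping genes, fitted up or down versus DMSO.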

[15] = read-out: Caspase-3 (Homo sapiens) (UniProt P42574); assay: LTEA_HepaRG_CASP3: Life Technologies and Expression Analysis (LTEA) Assay for cysteine-aspartic acid protease (CASP3) using HepaRG (AID 2283477)
Summary of the method: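 HepaRG, 48 h exposure, 8 conc. (top 100 uM, half-log steps, duplicate), 0.5% DMSO vehicle; qRT-PCR of CASP3 transcript, housekeeping-normalised (ACTB/GAPDH/POLR2A); bidirectional curve fit vs DMSO baseline.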

[16] = read-out: Cytochrome P450 (CYP24A1), CYP24A1 (gene 1591); assay: LTEA_HepaRG_CYP24A1: Life Technologies and Expression Analysis (LTEA) Assay for Cytochrome P450 (CYP24A1) using HepaRG (AID 2283478)
Summary of the method: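 qRT-PCR read-out: CYP24A1 transcript levels normalized to three housekeeping genes, bidirectional curve fits against 0.5% DMSO baseline. Human HepaRG cells treated 48 h with chemicals at eight concentrations from 100 uM in half-log steps.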

[17] = read-out: Cytochrome P450 (CYP1A2), CYP1A2 (gene 1544); assay: LTEA_HepaRG_CYP1A2: Life Technologies and Expression Analysis (LTEA) Assay for Cytochrome P450 (CYP1A2) using HepaRG (AID 2283479)
Summary of the method: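 HepaRG, 48 h exposure, top 100 uM, half-log 8-pt, 0.5% DMSO vehicle, duplicates. Readout: TaqMan qRT-PCR of CYP1A2 mRNA, housekeeping-normalized (ACTB/GAPDH/POLR2A). Gain/loss fit relative to DMSO baseline.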

[18] = read-out: cysteine-aspartic acid protease (CASP8), CASP8 (gene 841); assay: LTEA_HepaRG_CASP8: Life Technologies and Expression Analysis (LTEA) Assay for cysteine-aspartic acid protease (CASP8) using HepaRG (AID 2283480)
Summary of the method: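 qRT-PCR readout of CASP8 mRNA, normalized to three housekeeping genes, after 48 h chemical exposure of HepaRG cells; 8-point half-log series, top 100 uM, 0.5% DMSO vehicle. Bidirectional curve fitting against DMSO baseline.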

[19] = read-out: Cytochrome P450 (CYP2B6), CYP2B6 (gene 1555); assay: LTEA_HepaRG_CYP2B6: Life Technologies and Expression Analysis (LTEA) Assay for Cytochrome P450 (CYP2B6) using HepaRG (AID 2283481)
Summary of the method: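 Read-out is CYP2B6 mRNA by TaqMan qRT-PCR, normalized to three housekeeping genes and fitted bidirectionally against 0.5% DMSO baseline. Human HepaRG cells received test chemicals for 48 h, top concentration 100 uM, half-log dilutions.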

[20] = read-out: Cytochrome P450 2C19 (Homo sapiens) (UniProt P33261); assay: LTEA_HepaRG_CYP2C19: Life Technologies and Expression Analysis (LTEA) Assay for CYP2C19 using HepaRG (AID 2283482)
Summary of the method: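 HepaRG, 48 h chemical exposure, 8-pt half-log series from 100 uM in 0.5% DMSO, duplicates. Readout: CYP2C19 mRNA by TaqMan qRT-PCR, housekeeping-normalized. Bidirectional fit vs DMSO baseline; phenobarbital 1mM as induction control.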

Measured: AC50

Broad substrate specificity ATP-binding cassette transporter ABCG2 (Homo sapiens), sequence (Q9UNQ0 whole entry, looked up): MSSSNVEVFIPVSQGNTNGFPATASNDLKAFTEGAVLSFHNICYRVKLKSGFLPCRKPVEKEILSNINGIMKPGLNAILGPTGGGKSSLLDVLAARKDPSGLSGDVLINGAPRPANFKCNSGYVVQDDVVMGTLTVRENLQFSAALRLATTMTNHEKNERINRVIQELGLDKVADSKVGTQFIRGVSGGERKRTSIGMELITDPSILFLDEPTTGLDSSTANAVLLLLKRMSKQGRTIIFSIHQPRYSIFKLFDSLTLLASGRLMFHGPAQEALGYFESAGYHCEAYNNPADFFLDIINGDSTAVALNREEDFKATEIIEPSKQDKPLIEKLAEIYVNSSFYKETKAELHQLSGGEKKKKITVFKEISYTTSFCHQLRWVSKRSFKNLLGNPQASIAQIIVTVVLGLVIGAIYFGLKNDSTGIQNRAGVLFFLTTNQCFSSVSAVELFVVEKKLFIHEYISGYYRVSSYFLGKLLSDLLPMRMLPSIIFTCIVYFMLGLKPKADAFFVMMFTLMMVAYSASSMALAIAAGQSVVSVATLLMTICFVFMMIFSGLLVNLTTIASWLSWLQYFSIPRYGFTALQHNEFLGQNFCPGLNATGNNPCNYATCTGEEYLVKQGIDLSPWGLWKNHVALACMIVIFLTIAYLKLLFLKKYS
Cytochrome P450 2C19 (Homo sapiens), sequence (P33261 whole entry, looked up): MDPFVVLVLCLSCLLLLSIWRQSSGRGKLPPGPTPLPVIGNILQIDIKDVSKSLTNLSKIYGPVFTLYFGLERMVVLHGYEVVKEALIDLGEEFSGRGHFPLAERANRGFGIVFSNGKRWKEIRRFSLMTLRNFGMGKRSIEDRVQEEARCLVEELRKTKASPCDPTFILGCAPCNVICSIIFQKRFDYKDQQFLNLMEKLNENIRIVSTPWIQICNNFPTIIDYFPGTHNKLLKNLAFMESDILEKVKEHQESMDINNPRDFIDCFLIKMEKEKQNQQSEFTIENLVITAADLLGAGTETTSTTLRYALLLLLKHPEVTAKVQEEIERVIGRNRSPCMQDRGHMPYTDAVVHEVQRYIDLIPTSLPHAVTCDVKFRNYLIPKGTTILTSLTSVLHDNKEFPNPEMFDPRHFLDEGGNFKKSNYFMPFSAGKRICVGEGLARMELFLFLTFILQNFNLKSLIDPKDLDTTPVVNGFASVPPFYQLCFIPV
Apoptosis regulator Bcl-2 (Homo sapiens), sequence (P10415 whole entry, looked up): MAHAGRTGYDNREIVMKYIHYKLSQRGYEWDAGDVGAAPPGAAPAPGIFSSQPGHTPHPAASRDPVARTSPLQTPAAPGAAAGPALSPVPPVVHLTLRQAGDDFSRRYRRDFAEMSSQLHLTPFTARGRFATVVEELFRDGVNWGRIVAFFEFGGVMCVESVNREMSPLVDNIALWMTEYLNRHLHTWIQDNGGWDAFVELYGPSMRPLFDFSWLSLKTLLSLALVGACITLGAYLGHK
Caspase-3 (Homo sapiens), sequence (P42574 whole entry, looked up): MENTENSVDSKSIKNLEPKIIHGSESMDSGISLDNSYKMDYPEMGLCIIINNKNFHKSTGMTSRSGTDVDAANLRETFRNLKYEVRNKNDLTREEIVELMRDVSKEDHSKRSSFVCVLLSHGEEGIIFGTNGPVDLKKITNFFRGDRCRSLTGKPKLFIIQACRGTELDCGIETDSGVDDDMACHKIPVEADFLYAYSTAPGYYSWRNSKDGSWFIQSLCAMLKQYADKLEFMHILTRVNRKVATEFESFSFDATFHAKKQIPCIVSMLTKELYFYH

CC(C)(O)c1ccc(CNC(=O)c2cccnc2Oc2ccc(F)cc2)cc1
active: [2] 29.5 µM | [19] 0.432 µM | [20] 8.99 µM
inactive: all other assays above

CC1=C(C)S(=O)(=O)CCS1(=O)=O
active: [1] 81 µM | [8] 50 µM | [9] 277 nM | [10] 80.3 µM | [13] 88.4 µM | [15] 69.8 µM | [20] 88 µM
not listed: [12] | [17] | [19]
inactive: all other assays above

CCCCCCCCCCCCCCOS(=O)(=O)O
active: [10] 50 µM
not listed: [19]
inactive: all other assays above

CCc1cc(C2=C(C(=O)O)N(c3ccccc3C(F)(F)F)S(=O)(=O)c3ccccc32)cc2c1OCO2
active: [1] 32.1 µM | [2] 1.64 µM | [3] 23.7 µM | [4] 65.2 µM | [6] 30.9 µM | [8] 50 µM | [10] 65 µM | [12] 77.2 µM | [13] 79.9 µM | [19] 90.5 µM | [20] 91.9 µM
inactive: [5] | [7] | [9] | [11] | [14] | [15] | [16] | [17] | [18]

O=C1CCCCC1
not listed: [12]
inactive: all other assays above

CSc1ccc(Oc2ccc(S(N)(=O)=O)cc2CN(C)C)cc1C
active: [1] 84.6 µM | [6] 54.5 µM | [10] 75 µM | [17] 50 µM | [19] 12.1 µM
not listed: [12]
inactive: all other assays above

NC(=Nc1ccccc1)Nc1ccccc1
active: [10] 70.9 µM | [17] 50 µM
not listed: [11]
inactive: all other assays above

From PubChem BioAssay (EPA / NIEHS)
